In PubChem BioAssay (NCATS):
Inconclusive results are not listed.

test: qHTS Assay for Lipid Storage Modulators (AID 1519); details: Drosophila S3 cells, BODIPY lipid droplet/cell ratio, laser cytometry; measured here: cell count channel max response; cells loaded with oleic acid
Procedure, shortened: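 Cells seeded at 5,000 per well were treated with compounds over a concentration series and loaded with oleic acid (400 uM, as added). Lipid droplet fluorescence (488 nm excitation, 500-530 nm channel) was read by laser-scanning cytometry and normalized to 20 uM Triacsin C.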

SMILES | max response
Cc1noc(C)c1-c1nc(N2CCOCC2)c2ccccc2n1 | 6.88%
Cc1noc(C)c1C(=O)N1CCC2(CCCN(C(=O)Nc3ccccc3)C2)CC1 | 20.4%
CNc1nc(-c2ccccc2C(F)(F)F)nc2ccccc12 | 10%
COc1ccc(Oc2ncc3nc(-c4ccc(F)cc4)c(=O)n(C)c3n2)cc1 | 18%
O=C(Nc1cccc(F)c1)N1CC2(CCN(C(=O)c3cccc(F)c3)CC2)C1 | 1.76%
O=C(c1ccncc1)N1CCC2(CCN(Cc3ccccc3)CC2)CC1 | 13.9%
Cc1cnc(CNc2ncnc3ccc(-c4ccccc4CN(C)C)cc23)cn1 | 5.18%
CC(=O)N1CCC[C@@]2(CCN(C(=O)Nc3cccc(C#N)c3)C2)C1 | -7.31%
COCC(=O)N1CCC2(CCN(Cc3ccc(C#N)cc3)CC2)CC1 | 17%
Cn1cccc1C(=O)N1CCC2(CCCN(Cc3ccncc3)C2)CC1 | 1.45%
CC(=O)N1CCC[C@@]2(CCN(Cc3nccs3)C2)C1 | 16.2%
CS(=O)(=O)Nc1cccc(-c2nc(NCCN3CCOCC3)c3ccccc3n2)c1 | -5.53%
Cc1nc2cnc(N3CCNCC3)nc2n(CCC#N)c1=O | 11.9%
CNc1ncnc2ccc(-c3cccc(NS(C)(=O)=O)c3)cc12 | -9.5%
N#Cc1cccc(NC(=O)N2CC[C@@]3(CCCN(C(=O)c4ccco4)C3)C2)c1 | 4.12%
CC(=O)NCCNc1nc(-c2ccc(N(C)C)cc2)nc2ccccc12 | 13%
FC(F)(F)c1ccccc1-c1nccc(NCc2ccccc2)n1 | 0.814%
O=C(c1csnn1)N1CCC2(CCN(Cc3ccccc3)CC2)CC1 | 4.52%
Cc1cnc(CNc2nc(-c3ccc(N(C)C)cc3)nc3ccccc23)cn1 | 13.6%
Cn1cc(C(F)(F)F)nc1-c1ccc(OC[C@@H](O)CNCCOc2ccc(O)c(C(N)=O)c2)cc1 | -4.45%

SMILES | max response
CN(C)c1ccc(-c2nc(N(C)C)c3ccccc3n2)cc1 | 2.51%
O=C(c1ccncc1)N1CCC2(CC1)CCN(c1ccncc1)CC2 | -11.6%
CC(=O)NCCNc1ncncc1-c1ccccc1C(F)(F)F | -7.27%
O=C(c1ccco1)N1CCC[C@@]2(CCN(c3ccccn3)C2)C1 | 22.6%
O=C(Nc1cccc(F)c1)N1CC2(CCN(C(=O)c3cnccn3)CC2)C1 | 10.6%
O=C(c1ccncc1)N1CCC2(CCN(Cc3nccs3)CC2)CC1 | 5.19%
Cc1noc(C)c1C(=O)N1CCC2(CC1)CN(c1ccccn1)C2 | 6.89%
Cc1cnc(CNc2cc(-c3ccoc3)ncn2)cn1 | 9.95%
COCCNc1nc(-c2ccccc2C)nc2ccccc12 | 3.47%
O=C(c1ccco1)N1CCC[C@@]2(CCN(C(c3ccccc3)c3ccccc3)C2)C1 | -10.5%
COc1ccc(C(=O)N2CCC[C@@]3(CCN(C(=O)NC(C)C)C3)C2)cc1 | 8.84%
O=C(c1cc(C(F)(F)F)cc(C(F)(F)F)c1)N1CCC2(CC1)CN(c1ccncc1)C2 | -2.54%
Cc1cccc(CNc2ncnc3ccc(-c4c(C)noc4C)cc23)c1 | -9.91%
Cn1cccc1C(=O)N1CCC2(CCCN(c3ccncc3)C2)CC1 | 8.08%
COc1ccc(NC(=O)N2CC3(CCN(C(=O)c4csnn4)CC3)C2)cc1 | 7.84%
COc1ccc2[nH]cc(CCNc3ccnc(-c4cccc(NS(C)(=O)=O)c4)n3)c2c1 | -1.88%
O=C(c1ccncc1)N1CCC[C@@]2(CCN(Cc3ccncc3)C2)C1 | 4.05%
COc1ccc(CNc2cc(-c3ccccc3CN(C)C)ncn2)c(OC)c1 | 8.17%
O=C(c1ccncc1)N1CCC2(CC1)CCN(c1ccc(-c3ccccc3)cc1)CC2 | -2.77%
COc1ccc(CNc2nc(-c3ccoc3)nc3ccccc23)c(OC)c1 | -6.93%
